Vaccinia Venus: inhibitors of vaccinia virus (Venus reporter); Potency, µM (titrated, usually from 36.5 µM), inactives show at the highest dose activity change, negative = inhibition, actives largely listed as inhibitors; 0.46% of 330,000 active; AID 720580; Vaccinia virus Venus reporter expression, fluorescence; calls by dose curve; tested in A549 cells; also: potency is read from the fitted curve at half-maximal effect; nearly all actives have a fitted effect of over 30% in size
HCMV antiviral: inhibitors of human cytomegalovirus; HFF cells, HCMV-luciferase reporter, 72 h; stronger effect = lower value; activity change, negative = inhibition, % at 57.5 µM; 4.5% of 410,000 active; AID 1259415; in the data active = activity change below about -60%; inconclusive = no clear call, values can overlap the other calls; inactive = above about -39%
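Luciferase read-out from HCMV-luciferase-infected HFFs (MOI 1 PFU/cell) 72 h post infection at 37C; compounds added after 16 h cell attachment; activity normalized between buffer-only basal and Salinomycin (10uM) inhibitor controls.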
HCV inhibitor: inhibitors of hepatitis C virus infection; Huh7.5.1 HCVcc-Cre infection, luciferase reporter, 44 h; Potency, µM (doses to about 41.8 µM), for the others: at the highest dose activity change, negative = inhibition, most hits filed as inhibitors; 3.4% of 340,000 active; AID 651820; active = well fitted inhibition curve with a large enough effect; inconclusive = small, poorly fitted or top-dose-only effect, or another doubt; inactive = no such curve, though single readings can be large or run the other way; also: potency is read from the fitted curve at half-maximal effect
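Antiviral activity was scored by luciferase reporter output from cells infected with HCVcc-Cre (~0.5 moi) in presence of compound, 44 h infection period, cells seeded 1,000/well 4 h prior.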
Vaccinia mCherry: vaccinia inhibition (mCherry reporter) | AID 720579 | 0.63% of 310,000 active | Potency, µM (top dose mostly 36.5 µM), inactives show at the highest dose activity change, negative = inhibition, actives largely listed as inhibitors | Vaccinia virus mCherry reporter infection, fluorescence; calls by dose curve; tested in A549 cells; also: potency is read from the fitted curve at half-maximal effect; nearly all actives have a fitted effect of over 35% in size
FMDV inh: blocks foot and mouth disease virus; FMDV antiviral cell-based qHTS; Potency, µM (titrated, usually from 57.9 µM), inactives show at the top dose activity change, negative = inhibition, usual class: inhibitors; 1.2% of 410,000 active; AID 1159524; calls by dose curve; tested in HEK293T cells; also: read-out not given here; potency is read from the fitted curve at half-maximal effect; nearly all actives have a fitted effect of over 45% in size
* marks the source's active call; other numbers are inactive results; i = inactive; ? = inconclusive; / = no result shown; [ ] = dose if it differs, or a comment. An excerpt weighted towards active compounds, which were near 7.3% of everything screened. % is scaled to controls: 0 for no effect and ±100 for the full control effect.

SMILES	Vaccinia Venus	HCMV antiviral	HCV inhibitor	Vaccinia mCherry	FMDV inh
O=C(Nc1ccc(C(F)(F)F)cc1)C1CCCN1S(=O)(=O)c1cccc2cccnc12 (configuration not stated)	/	-75*	?	/	-28%
O=C(CSc1nc(-c2cccc(F)c2)[nH]c1-c1ccccc1)Nc1ccc2c(c1)OCCO2	?	-106*	/	?	?
Cc1ccc(S(=O)(=O)N2C[C@H]3C(=O)C[C@@H](c4ccc(Cl)cc4)N(S(=O)(=O)c4ccccc4C)[C@H]3C[C@H]2c2ccc(Cl)cc2)cc1	-17%	-20	/	i	-20%
CN1CCN(c2ncc3ncc(=O)n(C4CC4)c3n2)CC1	/	/	/	/	-16%
COc1ccc(NS(=O)(=O)c2cc(N)ccc2N2CCCCC2)cc1	/	-34	-1%	/	15%
O=Cc1ccnc2ccccc12	-5%	/	/	-17%	/
CCOC(=O)c1c(CN(C)C)n(-c2ccccc2)c2cc(Br)c(OC)cc12	?	-30	7.9µM*	0%	-19%
CS(=O)(=O)N(Cc1ccccc1)c1ccc(C(=O)Nc2ccc(Cl)cc2)cc1	-21%	-88*	/	i	?
CC(=O)Nc1ccc(NC(=O)c2ccc(N(C)S(=O)(=O)c3ccc(C)cc3)cc2)cc1	-17%	-8	-13%	-24%	-22%
Cc1cccc(N2C(=O)NC(=O)/C(=C\c3cccn3-c3ccc(Cl)cc3)C2=O)c1	?	-102*	?	/	10µM*
COc1cc2c(cc1OC)C(c1ccccc1)N(C(=O)c1ccccc1)CC2 (configuration not stated)	/	-60*	?	/	-15%
CCN(CC(O)Cn1c2ccccc2c2ccccc21)S(=O)(=O)c1ccc(C)cc1 (configuration not stated)	/	12	3.2µM*	/	-8%
Cc1nc(-c2cccc(NC(=O)c3ccco3)c2)cs1	-3%	-87*	-28%	-19%	5%
Cc1ccc(-c2nnc(SCC(=O)N/N=C/c3ccc(C)s3)n2-c2ccc(C)cc2)cc1	-12%	-63*	?	-19%	-6%
COC(=O)C1CCN(Cc2ccc3c(c2)CN(C(=O)c2cc(-c4ccc(C)o4)[nH]n2)CCO3)CC1	7%	/	/	6%	-8%
NC(=O)CC(NC(=O)Cc1ccc(Br)cc1)c1ccc(N2CCC(Br)CC2)c([N+](=O)[O-])c1 (configuration not stated)	?	-4	-15%	i	-23%
COc1cc(OC)cc(-n2nnnc2SCC(=O)N2CCCC2)c1	-1%	-12	-12%	i	/
Cc1nn(CCCC(=O)NCCc2ccccc2)c(=O)c2nccn12	11%	-98*	19%	15%	3%
COc1ccc(NC(=O)c2ccccn2)cc1	-12%	/	6%	/	11µM*
CN1CC(C(=O)c2cccc(C(F)(F)F)c2)C(c2ccc(Cl)cc2)C1 (configuration not stated)	-7%	-72*	-17%	i	?
CC(C)(C)NC(=O)C(c1ccncc1)N(C(=O)Cn1nnc(-c2ccc(F)cc2)n1)c1cccc(F)c1 (configuration not stated)	-12%	17	-1%	-18%	-26%
Cc1cc(Cl)ccc1NC(=S)NCc1ccc(Cl)cc1	?	35	?	?	-7%
COc1ccc(-c2noc(C3CCCN(C(=O)c4ccc(C)cc4)C3)n2)cc1 (configuration not stated)	-21%	?	13µM*	i	-23%
CCn1c(SCC(=O)c2[nH]c(C)c(C(C)=O)c2C)nnc1-c1ccncc1	-6%	5	?	-9%	/
COc1ccc(CNCc2c(O)c(Cl)cc3c(C)c(C)c(=O)oc23)c(OC)c1	-6%	-70*	10%	-14%	-13%
SMILES	Vaccinia Venus	HCMV antiviral	HCV inhibitor	Vaccinia mCherry	FMDV inh
N#C/C(=C\c1cccn1-c1ccccc1)C(=O)NC1CCCCC1	4%	61	?	-6%	-27%
CCOc1ccc(C(=O)N2CCC(c3ccncc3)CC2)cc1	-24%	-23	/	-22%	-7%
COC(=O)CC/C(C)=N\Nc1ccc([N+](=O)[O-])cc1[N+](=O)[O-]	/	-103*	-16%	/	-20%
N#Cc1ccc(CN2CCCC3(CCN(C(=O)c4cnccn4)CC3)C2)cc1	/	/	/	/	-16%
Cc1cc(SCC(=O)c2cccs2)nc2ccccc12	?	52	10µM*	?	78%
O=Cc1cc([N+](=O)[O-])ccc1N1CCN(Cc2ccc3c(c2)OCO3)CC1	-13%	-102*	?	-6%	-26%
COc1ccc(C=C(C#N)C(=O)c2ccccc2)cc1	-10%	42	/	-1%	-15%
CCOCCCNC(=S)NCCCNc1nc2c(C)cc(C)cc2cc1C#N	/	-32	13%	/	22%
Cc1cc(-c2nnc3n2N=C(c2ccc(-c4ccccc4)cc2)CS3)n[nH]1	?	77	-12%	11µM*	?
C/C(=N\Nc1nc(-c2ccccn2)nc2ccccc12)c1ccc(F)cc1	/	/	4.5µM*	/	-8%
CCc1ccccc1NC(=O)Cn1nc2c3cc(F)ccc3n(Cc3cccc(C)c3)cc-2c1=O	-7%	7	/	-2%	-12%
Cc1cc(N2CCOCC2)nc(NCc2ccccc2)n1	?	-38	13µM*	-27%	/
Cc1ccc(C)c(N2CCN(C(=O)C3CCN(S(=O)(=O)c4cccc5nsnc45)CC3)CC2)c1	?	-40	?	-16%	22µM*
c1csc(CNc2nc(-c3cccs3)nc3ccccc23)c1	-18%	-61*	?	-21%	-29%
COc1ccc(CNC(=O)CCc2nc(-c3ccc(C)cc3)no2)c(OC)c1	-6%	0	/	i	-3%
CCN(CC)CCNC(=O)c1ccc2c(=O)n3nc(Nc4ccccc4OC)sc3nc2c1	-21%	-101*	/	?	-10%
Cc1ccc(N/C(N)=N/c2nc(C)cc(C)n2)cc1	-21%	-4	10%	-2%	0%
O=S(=O)(NCc1cccnc1)c1ccc(Br)c2ccccc12	-13%	-63*	-24%	-7%	29%
Nc1cc(-c2nn[nH]n2)ccc1F	-4%	-91*	7%	/	-19%
CCC(=O)NC1=C(NC(C)c2ccccc2)C(=O)c2ccccc2C1=O (configuration not stated)	5%	-10	-2%	10%	-14%
COc1cccc(NC(=O)c2cc(Cl)nnc2Cl)c1	?	24	?	6.3µM*	-15%
COc1ccc(/C=C/C(=O)c2nc3ccccc3n2CC(=O)c2ccc(OC)cc2)cc1	/	19	-18%	/	-11%

Compound activity (PubChem BioAssay)
